Pf growth 96h: P. falciparum growth inhibition at 96 hours; P. falciparum luciferase reporter growth, 96 h; Potency, µM (series often up to 28.7 µM), without a hit: at the top dose activity change, negative = inhibition, actives largely listed as inhibitors; 6.9% of 320,000 active; note: potency is the fitted concentration of half-maximal effect; % is set by controls: 0 for no effect and ±100 for the full control effect
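Cell-based qHTS: luciferase-tagged P. falciparum in erythrocytes (2% hematocrit, 0.05% parasitemia final) incubated with compounds for 96 hours, 37 C, 5% CO2; luciferase detection reagent then added and luminescence measured.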
Pf growth 48h: P. falciparum growth inhibition at 48 hours (one generation) | 5.9% of 310,000 active | P. falciparum luciferase growth in erythrocytes, 48 h | Potency, µM (top dose mostly 28.7 µM), without a hit: at the top dose activity change, negative = inhibition, hits mostly inhibitors; note: potency is the fitted concentration of half-maximal effect; % is set by controls: 0 for no effect and ±100 for the full control effect
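Erythrocytes infected with P. falciparum carrying an integrated firefly luciferase reporter (2% hematocrit, 0.1% parasitemia final) were exposed to compounds in RPMI 1640 with 0.5% Albumax at 37 C, 5% CO2. Growth inhibition was scored as reduced luminescence.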
CHX counter: affects cycloheximide protein synthesis inhibition readout, counter-screen; 12% of 300,000 active; cell reporter, cycloheximide protein synthesis inhibition counterscreen; max response, %; in the data active = max response mostly above about 13%, no sharp cut-off; inactive = mostly below about 14%; note: read at 38.3 µM for the half of the compounds with a filed dose; 0% is about no effect
NS1 function inh: influenza NS1 inhibition; Potency, µM (series often up to 46.1 µM), without a hit: top-dose activity, positive = more growth; 0.4% of 270,000 active; calls by dose curve; note: potency is the fitted concentration of half-maximal effect; actives are rising curves; nearly all actives have a fitted effect of over 50% in size
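Read-out: OD600 growth recovery of NS1-expressing budding yeast. Cells grown overnight at 30C in -URA glucose medium, washed, resuspended and diluted 1:100 in 2% galactose assay medium, pH 6.0. Same strain lacking NS1 served as positive control.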
Shiga toxin inh: Shiga toxin inhibition. inhibition, % at 38.7 µM. Vero cells, Shiga toxin protein synthesis inhibition reporter. AID 2315. 9.2% of 290,000 active; in the data active = inhibition mostly above about 28%, no sharp cut-off; inactive = mostly below about 43%; note: 0% is about no effect
Numbers without * were called inactive; i = inactive; ? = inconclusive; . = no result shown; + = active, no number; [ ] = dose if it differs, or a comment. A selection: hits, their analogues and other compounds. The true share with any hit is near 21%. Unless noted, calls come from the whole dose curve; as a rule, active = well fitted inhibition curve with a large enough effect; inconclusive = small, poorly fitted or top-dose-only effect, or another doubt; inactive = no such curve, though single readings can be large or run the other way.

SMILES	Pf growth 96h	Pf growth 48h	CHX counter	NS1 function inh	Shiga toxin inh
CC(=O)Nc1ccc(NS(=O)(=O)c2ccc(C)cc2)c([N+](=O)[O-])c1	?	14%	4	-2%	-16
CC1=C(C(=O)OCC(C)C)C(c2cc3c(cc2Br)OCO3)NC(=O)N1C (stereo not given)	-23%	10µM*	-2	-65%	-6
Cc1ccc(-c2cc([C@H]3[C@H]4C=CC[C@@H](C)[C@@H]4C(=O)N3Cc3ccccc3)ccc2F)cc1	?	10µM*	2	12%	18
CCCNC(=O)N1N=C(c2ccc(N)cc2)c2cc3c(cc2C1C)OCO3 (stereo not given)	.	.	-2	.	-4
COc1ccccc1NS(=O)(=O)c1cc([N+](=O)[O-])ccc1N/N=C/c1c(C)[nH]c2ccccc12	.	10µM*	-5	9%	-20
CCOC(=O)N1CCC(NC(=O)CCc2nc(-c3ccc(C)cc3)no2)CC1	-5%	-4%	-2	5%	42
O=C(Nc1ccccc1)N(Cc1cccs1)C1CCCC1	37%	-2%	1	-10%	-2
Oc1ccc(Br)cc1-c1nc2cnccn2c1NC1CCCCC1	.	3.3µM*	-6	-151%	-6
COc1ccc(NC(=O)CSc2nc(O)cc(=O)n2-c2ccccc2)cc1	40%	1%	14	27%	-7
O=S(=O)(c1ccc(NC(=S)N2CCN(c3ccc(O)cc3)CC2)cc1)N1CCOCC1	-9%	?	-5	.	28
CC(C)(C)SCCNC(=O)Nc1ccccc1	29%	40%	21*	-7%	19*
CCN(CC)C(=S)NC(=O)c1cc(OC)c(OC)c(OC)c1	-40%[1.15 µM]	26%	2	9%	21
COc1cccc(C2C3=C(N=C4SCC(=O)N42)c2ccccc2CC3)c1OC (stereo not given)	186%	12µM*	-1	4%	21
O=C(COC(=O)C1COc2ccccc2O1)NC(=O)NC1CCCCC1 (stereo not given)	?	.	-5	11%	-19
O=C(NN=C1CCCC1)c1cc(Cl)cc(Cl)c1O	?	-1%	8	-11%	14
COc1ccc(C(=O)N2CCCC2)cc1S(=O)(=O)N1CCOCC1	18%	27%	2	-2%	-16
CC1CCN(C(=O)CCCC(=O)N2CCC(C)CC2)CC1	?	8%	19	5%	24*
CC(=O)c1sc(N/N=C\c2ccc(Br)cc2)nc1C	?	0%	72*	15%	+
Cn1c2ccccc2c(=O)c2c(=O)n(C3CCCCC3)c(-c3cccs3)nc21	.	6.6µM*	2	11%	25
O=C(N/N=C/c1cccc(Br)c1)c1ccc(Br)cc1	37%	-4%	22*	.	33
CCc1cc(=O)oc2cc(C)c(CN3CCCC(C)C3)c(O)c12 (stereo not given)	?	2.1µM*	1	6%	-12
Nc1c(S(=O)(=O)c2cccs2)c2nc3ccccc3nc2n1CCc1ccccc1	3.3µM*	?	0	17%	0
O=c1c2ccccc2nc(-c2ccc(-c3ccccc3)cc2)n1-c1ccncc1	?	?	26*	-1%	21
O=C(Nc1cc(Cl)cc(Cl)c1)C1CCC(=O)N1Cc1ccccc1Cl (stereo not given)	?	9.3µM*	-1	-1%	-17
CC1CCN(CCCCOc2ccc([N+](=O)[O-])cc2)CC1	?	?	-3	-10%	-23
SMILES	Pf growth 96h	Pf growth 48h	CHX counter	NS1 function inh	Shiga toxin inh
O=C(Nc1cccnc1)c1ccc(Br)c(S(=O)(=O)N2CCCC2)c1	?	13µM*	3	-2%	10
CN1CCC(NC(=O)c2cc(-c3cccc(Br)c3)nc3ccccc23)CC1	-11%	13µM*	-3	7%	-8
O=S(=O)(O)c1cc(OS(=O)(=O)c2ccccc2)cc2ccccc12	0%	6%	3	?	1
Cc1ccccc1C(=O)c1c[nH]c(C(=O)NCCc2ccccn2)c1	9.3µM*	12µM*	12	.	13
Cc1cc(C)c(S(=O)(=O)Nc2ccc(-c3cn4ccccc4n3)cc2)c(C)c1	.	15µM*	15	14%	15
NCCCCCc1cnc[nH]1	.	.	-2	.	16
Cc1noc(C(=O)Nc2ccc(C#N)cc2)c1Cl	167%	37%	-1	6%	34
COc1ccc2oc(=O)c(C(=O)NCc3ccc4c(c3)OCO4)cc2c1	-41%	27%	-4	-4%	18
N#Cc1cnc2cc(-c3ccccc3)nn2c1N	21%	49%	18*	3%	29
O=C(COC(=O)c1ccc(O)cc1)Nc1cccc(S(=O)(=O)NC2=NCCC2)c1	6.6µM*	?	.	.	.
COC(=O)c1ccc2c(c1O)C(=O)c1ccccc1C2=O	4.1µM*	.	39*	-41%	64*
CCOc1ccccc1-n1c(SCC(=O)NC(C)(C)C)nnc1-c1ccoc1C	?	13µM*	18	4%	9
CC(=O)Nc1ccc(/C=C/c2nc(-c3ccccc3O)n[nH]2)cc1	50%	8%	48*	7%	57*
Cc1ccc(NC(=O)Cc2ccsc2)cc1Cl	33%	35%	25*	-2%	56*
Cc1cc(=O)n2[nH]cc(C(=O)O)c2n1	33%	42%	-1	10%	10
CCCCCC[C@@H](O)C/C=C\CCCCCCCC(=O)O	3%	-6%	.	.	.
OC(CC#CCN1CCCCCC1)(c1ccccc1)C1CCCC1 (stereo not given)	2.9µM*	?	-4	-6%	-11
O=C(COc1cccc(Br)c1)Nc1ccc(N2CCOCC2)cc1N1CCOCC1	3%	?	.	.	.
Cc1ccc(C)c(NC(=O)CCN2CC(C)CC(C)C2)c1 (stereo not given)	?	4%	-2	-4%	.
CN(C)CC(C)(C)CNS(=O)(=O)c1ccc(Cl)s1	-2%[5.75 µM]	?	-2	.	-1
CC(=O)N1CCC(=NNC(=O)c2cccs2)CC1	28%	32%	55*	8%	+
Cc1cccc(-c2cc(N)n(-c3ccccc3)n2)c1	i	335%	45*	.	65*
O=C(Nc1ccc2c(c1)OCO2)c1ccc([N+](=O)[O-])cc1[N+](=O)[O-]	25%	-8%	26	-7%	44*
COc1ccc(NS(=O)(=O)c2cc(NC(=O)Cn3cnc4c3c(=O)n(C)c(=O)n4C)ccc2C)cc1	-32%	?	-1	-3%	-11
O=C(Nc1ccccn1)C1CCCN(c2ncnc3c2nc2n3CCCCC2)C1 (stereo not given)	4%	-25%	7	-27%	-3
Cn1c(=O)n(Cc2ccc(F)cc2)c(=O)c2c1nc1n2CCN1Cc1ccco1	?	?	8	.	-16
COc1ccc(NC(=O)C/C(C)=N/NC(=O)C(=O)Nc2cccc(Cl)c2C)c(OC)c1	?	-21%	8	.	15
O=C(NCCN1CCOCC1)c1cc(-c2ccc(O)cc2)on1	.	.	.	-17%	.
Cc1cc(C)n(-c2ccc(C(=O)OCC(=O)Nc3cc(S(C)(=O)=O)ccc3Cl)cc2)n1	-1%	18%	.	.	.

Bioassay records deposited in PubChem BioAssay by National Center for Advancing Translational Sciences (NCATS).
